Screening results deposited in PubChem BioAssay by National Center for Advancing Translational Sciences (NCATS).
ATXN2 expr inh – ATXN2 expression inhibition; HEK-293 ATXN2-luciferase reporter, luminescence, 24 h; Potency, µM (titrated, usually from 57 µM), inactives show at the highest dose activity change, negative = inhibition, most hits filed as inhibitors; hit rate 0.72% among 360,000; also: potency is read from the fitted curve at half-maximal effect; % is scaled to controls: 0 for no effect and ±100 for the full control effect; nearly all actives have a fitted effect of over 55% in size
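ATXN2-luciferase reporter cells (luciferase flanked by upstream and downstream ATXN2 gene portions) were treated 24 h at 37 °C with compounds at up to 57 uM. SteadyGlo luminescence gave expression; GF-AFC fluorescence gave viability.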
IL-1B inflam inh – inhibitors of inflammasome signaling (IL-1 beta secretion). activity change, % at 57.5 µM. THP-1 LPS/ATP IL-1B secretion, AlphaLISA, 16 h; active compounds read low. AID 743279. hit rate 4.7% among 360,000; in the data active = activity change below about -50%; inconclusive = mostly about -30% to -49%; also: % is scaled to controls: 0 for no effect and ±100 for the full control effect
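Secreted IL-1B measured by AlphaLISA bead assay after 16 h compound exposure of THP-1 cells; compounds (final up to 57.5 uM) added 1 h before LPS (250 ng/mL) and ATP (1.25 mM) stimulation; lower signal means less secretion.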
USP2a block – blocks human ubiquitin-specific protease USP2a; Potency, µM (series often up to 38.3 µM), for inactives: at the top dose activity change, negative = inhibition, actives largely listed as inhibitors; USP2 core, Ub-CHOP2 coupled fluorogenic reporter, 485/531; hit rate 0.01% among 330,000; O75604;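 also: potency is read from the fitted curve at half-maximal effect; plate controls were DMSO wells for no effect and full inhibition by NEM control for full effect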
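USP2 core (10nM final) preincubated 30min RT with compound in 20mM Tris-HCl pH 8.0, 2mM CaCl2, 2mM beta-mercaptoethanol, 0.05% CHAPS; 25nM Ub-CHOP2 plus 25nM reporter substrate added, fluorescence (Ex485/Em531) read after 60min.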
S2 tox – reduces viability in counter-screen for ATXN expression inhibitors; S2 cells (HEK-293 line with an ATXN2-luciferase reporter) viability, CellTiter-Fluor protease fluorescence, 24 h; Potency, µM (series often up to 56.7 µM), most hits filed as cytotoxic; hit rate 0.49% among 400,000; AID 651635; also: potency is read from the fitted curve at half-maximal effect; nearly all actives have a fitted effect of over 40% in size
USP1 inh – blocks the human USP1/UAF1 deubiquitinase complex | hit rate 0.23% among 390,000 | recombinant USP1/UAF1, Ub-Rhodamine cleavage fluorescence | O94782 | AID 743255 | Potency, µM (titrated, usually from 57.1 µM), inactives show at the highest dose activity change, negative = inhibition, most hits filed as inhibitors; also: potency is read from the fitted curve at half-maximal effect; % is scaled to controls: 0 for no effect and ±100 for the full control effect; nearly all actives have a fitted effect of over 60% in size
Target sequence (O94782 whole entry, looked up): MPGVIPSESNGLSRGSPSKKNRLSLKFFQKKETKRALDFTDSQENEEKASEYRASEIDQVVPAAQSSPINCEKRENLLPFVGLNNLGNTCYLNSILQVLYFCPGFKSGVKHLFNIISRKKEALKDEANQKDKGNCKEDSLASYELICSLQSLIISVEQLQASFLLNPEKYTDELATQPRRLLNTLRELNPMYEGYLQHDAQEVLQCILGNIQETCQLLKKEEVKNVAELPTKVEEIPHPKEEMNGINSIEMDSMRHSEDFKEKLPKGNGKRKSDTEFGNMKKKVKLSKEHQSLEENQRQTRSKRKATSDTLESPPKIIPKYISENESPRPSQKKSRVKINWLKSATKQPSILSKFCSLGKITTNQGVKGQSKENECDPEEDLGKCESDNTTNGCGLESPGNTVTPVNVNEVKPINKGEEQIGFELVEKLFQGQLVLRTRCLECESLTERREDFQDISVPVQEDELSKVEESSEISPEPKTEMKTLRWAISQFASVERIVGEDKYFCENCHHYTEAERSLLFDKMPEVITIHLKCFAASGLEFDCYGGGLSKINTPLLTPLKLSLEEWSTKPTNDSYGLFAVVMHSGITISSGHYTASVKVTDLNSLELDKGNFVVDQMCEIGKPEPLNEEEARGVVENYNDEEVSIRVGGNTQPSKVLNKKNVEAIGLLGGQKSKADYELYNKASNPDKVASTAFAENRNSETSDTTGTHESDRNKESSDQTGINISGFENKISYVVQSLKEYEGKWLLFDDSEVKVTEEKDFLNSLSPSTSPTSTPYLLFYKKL
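In this screen, compounds sit with the deubiquitinase complex (1nM) for 15 min at room temperature before Ub-Rho is added at 150nM final. Fluorescence rise is then followed for 6 reads every 60 seconds.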
* marks the source's active call; other numbers are inactive results; i = inactive; ? = inconclusive; / = no result shown; [ ] = remark or other dose. Most compounds without a hit are left out; they make up all but 4.8% or so of the library. Unless noted, calls follow the shape of the dose curve; as a rule, active = well fitted curve in the direction sought with a large enough effect; inconclusive = small, poorly fitted or top-dose-only effect, or another doubt; inactive = no such curve, though single readings can be large; an effect the other way counts as inactive or inconclusive.

SMILES	ATXN2 expr inh	IL-1B inflam inh	USP2a block	S2 tox	USP1 inh
CSC1=NC(C)(C)C=C(/C=C/c2c(Cl)cccc2Cl)N1	7.9%	-97.2*	0.9%	i	-3.0%
Cc1ccc(-c2c[n+](CC(=O)c3cccs3)c3n2CCC3)cc1	-19.0%	?	-0.7%	i	-29.4%
CCN(Cc1nc2ccccc2c(=O)[nH]1)C(=O)COc1ccccc1-c1ccccc1	-21.2%	-4.5	2.3%	i	-20.4%
CCCSc1ncc(Cl)c(C(=O)Nc2ccc(S(=O)(=O)N3CCCC(C)C3)cc2)n1 (stereo not given)	/	/	/	/	-2.5%
COCC(C)NC(=O)CCSc1nc(-c2ccc(OC)cc2)cc(C(F)(F)F)n1 (stereo not given)	-12.5%	-57.4*	-1.1%	i	-8.9%
O=C(/C=C/Sc1ccccc1)c1ccccc1	?	-103.7*	1.5%	/	-23.9%
Cc1ccc(-c2nc(CS(=O)CC(=O)NCc3ccco3)c(C)o2)cc1 (stereo not given)	9.5%	-14.1	1.3%	i	-13.9%
CC[n+]1c(/C=C/N(C)c2ccccc2)n(-c2ccccc2)c2ccc(-c3nc4ccccc4s3)cc21	4.74µM*	-101.5*	?	13.4µM*	-22.9%
Nc1ccc(C(=O)N/N=C\c2cc(N=Nc3cccc4ccccc34)ccc2O)cc1	5.62µM*	26.5	1.9%	?	-23.0%
COC(=O)c1ccccc1NC(=O)c1cc(C)nc2c1c(C)nn2-c1ccc(C)cc1	13.5%	/	/	i	-25.8%
CC1(C(=O)NCc2ccccc2Br)CCN1C(=O)C1(c2ccc(Cl)cc2)CC1 (stereo not given)	-18.6%	-28.1	/	i	/
COc1ccccc1N(CC(O)COc1ccc(C)cc1)S(=O)(=O)c1ccccc1 (stereo not given)	2.0%	-93.3*	0.8%	i	-20.6%
CC(C)(C)NC(=O)CSC(=Nc1ccc(F)cc1)NC#N	10.9%	-96.9*	1.7%	i	-1.8%
Cc1ncc2c(c1CNC(=O)c1ccc3c(c1)OCO3)CCN(C(=O)c1ccc3ccccc3c1)C2	/	/	/	i	/
O=[N+]([O-])c1cc(C(F)(F)F)cc([N+](=O)[O-])c1NCCNC(=S)Nc1cccc(F)c1	?	-52.9*	3.1%	?	-14.9%
CCC(=O)Nc1cc(-c2nc3cc(C)cc(C)c3o2)ccc1C	34.0%	/	/	i	-3.4%
CCNC(=S)N(CCc1c(C)[nH]c2ccc(C)cc12)Cc1cccs1	-13.6%	-53.3*	-3.0%	?	-18.6%
O=C(Oc1ccc(-c2nnco2)cc1)N(c1ccccc1)c1ccccc1	2.1%	-79.1*	-1.0%	i	-10.1%
COc1ccc(Cl)cc1C(=O)NCCCSc1ccccc1	-14.8%	-54.2*	1.7%	i	?
Cc1ccc(C(=O)NNC(=S)NC(=O)c2ccc(Cl)cc2)cc1	?	70.0	0.0%	i	-7.9%
COCCCOc1cc(C[C@@H](C[C@H](N)[C@@H](O)C[C@H](C(=O)NCC(C)(C)C(N)=O)C(C)C)C(C)C)ccc1OC	6.3%	/	/	i	/
Cc1c(OCC(=O)N[C@H](C(=O)O)c2ccccc2)ccc2c3c(c(=O)oc12)CCCC3	-9.3%	-7.3	-0.9%	i	-22.1%
CCn1c(=O)c2cc(C(=O)NCCCOC)sc2c2ccccc21	-2.5%	-50.1*	-0.3%	i	-12.8%
COc1cccc2c1NC(C(=O)O)C1CC=CC21 (stereo not given)	6.8%	17.1	3.7%	i	25.1µM*
CCN(c1ccc(NS(=O)(=O)c2cc(Cl)ccc2Cl)cc1)C(C)C	-4.3%	-92.2*	-3.4%	i	-18.2%
SMILES	ATXN2 expr inh	IL-1B inflam inh	USP2a block	S2 tox	USP1 inh
Cc1ccc(C(=O)Nc2cccnc2Oc2ccc(Cl)cc2)cc1	-0.1%	-62.2*	-8.5%	i	-19.0%
CN(C)/C=C/C(=O)c1ccc(Br)cc1	5.8%	-29.7	-0.3%	i	-10.9%
CCc1nc2c(OCc3cc(Cl)cc(Cl)c3)cccn2c1N(C)C(=O)c1ccccc1F	0.0%	-58.1*	/	?	/
CN(C)c1ccc(C(C[N+](=O)[O-])c2c(N)n(C)c(=O)n(C)c2=O)c(F)c1C#N (stereo not given)	/	-63.3*	3.2%	/	-10.1%
CCCC(=O)N1CCN(c2ccc([N+](=O)[O-])cc2Cl)CC1	-6.7%	-1.6	-0.4%	i	-4.5%
CCOC(=O)C1=C(C)NC(C)=C(C(=O)OCC)C1c1ccc(OC)cc1	-5.1%	14.5	-1.6%	i	-19.9%
O=C(CN1CCSc2ccccc21)NCc1ccccc1F	17.9%	/	/	i	-27.9%
CC(CCC(=O)O)C1CCC2C3CC(O)C4CC(O)CC[C@]4(C)C3CCC12C (stereo not given in full)	2.4%	7.5	/	i	-23.0%
O=c1[nH]c(CN2CCN(c3ccccc3O)CC2)nc2scc(-c3ccccc3Cl)c12	-26.7%	-52.1*	-1.1%	i	-19.1%
O=C(COC(=O)/C=C/c1cccc(C(F)(F)F)c1)NCc1ccco1	3.0%	-5.2	1.1%	i	-15.1%
CCOc1ccc(-c2cc(C(F)(F)F)c(C#N)c(SCC(=O)Nc3ccccc3)n2)cc1	16.2%	/	/	i	-25.5%
Cc1ccc(-c2nnc(N3CC(C)OC(C)C3)c3ccccc23)cc1 (stereo not given)	-11.1%[11.3 µM]	-74.7*	1.3%	i	?
c1ccc(-c2nc(NCCCn3ccnc3)c3oc4ccccc4c3n2)cc1	?	-78.8*	2.6%	?	-7.1%
COC(=O)C1CCN(C(=O)CSc2nc3ccc(OC)cc3[nH]2)CC1	4.4%	-64.2*	-4.8%	i	-18.3%
COc1ccc(-c2nc3ccccn3c2NCc2ccc3c(c2)OCO3)cc1	17.9%	-27.5	0.9%	i	-9.1%
CC(C)c1cc(C(=O)OCC(=O)NC(=O)NCc2ccco2)c(O)c(C(C)C)c1	?	-86.2*	-0.6%	?	-13.9%
Cc1ccc(-c2nc(C(=O)NCCCN3CCOCC3)cc3c2[nH]c2ccccc23)cc1	?	-52.0*	2.7%	?	-8.8%
CCOC(=O)CN(C(=O)CNC(=O)c1ccco1)C(C(=O)NC1CCCCC1)c1cccnc1 (stereo not given)	5.0%	9.2	-0.5%	i	-11.6%
c1cncc(CSc2ccc(-c3cccs3)nn2)c1	28.9%	-60.5*	-0.8%	i	-5.7%
Cc1n[nH]c(C)c1N1C(=O)c2cccc3c(N4CCCCCC4)ccc(c23)C1=O	-8.5%	-17.8	?	i	25.1µM*
COC(=O)[C@@]12C[C@@H](CC(=O)N3CCN(C(=O)c4ccco4)CC3)C(=O)N(CCc3ccc(OC)c(OC)c3)C1=CCC(C)(C)C2	/	-51.2*	/	/	/
CN(CC(=O)O)Cc1oc(CO)cc(=O)c1O	5.1%	-1.0	/	i	-3.7%
CN(C)CCCN(C(=O)c1ccc(S(=O)(=O)N2CCc3ccccc3C2)cc1)c1nc2ccc(F)cc2s1	?	-98.4*	1.3%	?	-10.0%
COc1ccc(C(=O)N2C=Cc3ccccc3C2C(N)=O)cc1 (stereo not given)	/	11.6	/	?	-32.1%
CCc1ccc(C)[n+](CC(=O)c2cccs2)c1	0.0%	-57.6*	-1.1%	i	-12.3%
